Sampled rows, rich in hits. Any-hit rate of the full collection: about 3%.
SENP8 block-1: blocks human SENP8 cleavage of Nedd8 substrate | Q96LD8 | recombinant SENP8, Nedd8 substrate fluorescence | inhibition, % at 20 µM | 360,000 compounds, 0.64% hits | AID 602440; in the data active means inhibition mostly above about 40%, no sharp cut-off; inactive means mostly below about 27%
Target sequence (Q96LD8 whole entry, looked up): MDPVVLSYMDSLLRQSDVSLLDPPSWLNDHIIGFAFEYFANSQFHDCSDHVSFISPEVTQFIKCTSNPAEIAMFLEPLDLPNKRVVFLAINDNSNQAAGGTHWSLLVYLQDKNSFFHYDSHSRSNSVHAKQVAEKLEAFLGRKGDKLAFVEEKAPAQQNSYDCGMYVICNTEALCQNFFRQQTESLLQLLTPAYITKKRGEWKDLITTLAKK
SENP8 block-2: SENP8 protease inhibition; Q96LD8; purified SENP8, Z-RLRGG-aminoluciferin cleavage, luminescence; inhibition, % at 10 µM; 330,000 compounds, 1.2% hits; AID 2540; in the data active means inhibition above about 50%
TRAIL sens C8: sensitizes caspase-8 expressing cells to TRAIL | NB7+C8 cells + TRAIL, ATPlite viability luminescence | inhibition (viability loss, TRAIL sensitization), % at 10 µM | 360,000 compounds, 1% hits | AID 624354;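 active means compounds causing at least 50% loss of cell viability in the single-dose screen, relative to plate controls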
PPC-1+TRAIL kill: kills PPC-1 cancer cells in the presence of TRAIL; PPC-1 cells + TRAIL, ATPLite viability luminescence; cell killing (% activity), % at 4 µM or 5 µM; 220,000 compounds, 0.41% hits; AID 1443;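 active means cell killing above 50% in the first pass at 4 µM, then a duplicate retest at 5 µM averaging 50% or more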;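 further: plate controls were cells with TRAIL plus DMSO for no effect and medium-only wells lacking cells for full effect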
SENP7 block: inhibitors of human SENP7 protease. Q9BQF6. recombinant SENP7, Z-RLRGG-aminoluciferin luminescence, 40 min. inhibition, % at 5 µM. 330,000 compounds, 1.5% hits. AID 434973;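 active means inhibition above about 50% at the single test dose, limit read from the data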;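 further: plate controls were DMSO with enzyme for no effect and no enzyme buffer wells for full effect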
SENP6 inh: inhibitors of human SENP6 protease; Q9GZR1; Recombinant SENP6 catalytic domain, aminoluciferin luminescence; inhibition, % at 10 µM; 330,000 compounds, 1.8% hits; AID 2599;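 active means inhibition above about 50% at the single tested dose, limit read from the data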;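 further: plate controls were DMSO wells with enzyme for no effect and DMSO wells lacking enzyme for full effect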
SENP8 confirm: confirmation of human SENP8 protease inhibitors. AID 488912. inhibition, % at 12.5 µM. Recombinant SENP8, Z-RLRGG-aminoluciferin luminescence, 60 min. shares compounds with SENP7 block. 6,200 compounds, 40% hits;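 active means mean inhibition across replicates above about 50%, limit read from the data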
SENP6 confirm: confirmation of human SENP6 protease inhibitors | recombinant SENP6, Z-RLRGG-aminoluciferin luminescence | 6,200 compounds, 58% hits | inhibition, % at 12.5 µM | shares compounds with SENP7 block
SENP7 conf: human SENP7 inhibition, confirmed; shares compounds with SENP7 block; recombinant SENP7, Z-RLRGG-aminoluciferin luminescence, 40 min; inhibition, % at 12.5 µM; 6,200 compounds, 69% hits; AID 488917
Casp3 SENP sel: selectivity test for SENP inhibitors: human caspase-3 inhibition; shares compounds with SENP7 block; purified caspase-3, Z-DEVD-aminoluciferin luminescence, 60 min; inhibition, % at 12.5 µM; 6,200 compounds, 60% hits; AID 488918;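 active means mean inhibition above about 50%, limit read from the data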;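 further: plate controls were enzyme with DMSO for no effect and wells without caspase-3 for full effect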
Target sequence (P42574 28-227 limits assumed): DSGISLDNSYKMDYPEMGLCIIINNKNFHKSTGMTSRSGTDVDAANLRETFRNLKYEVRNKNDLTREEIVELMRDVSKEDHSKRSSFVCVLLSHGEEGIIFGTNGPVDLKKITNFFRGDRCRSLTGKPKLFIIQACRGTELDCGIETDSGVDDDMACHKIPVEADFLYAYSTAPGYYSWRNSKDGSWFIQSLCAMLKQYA
SENP luc ctr: luminescence interference (SENP counter-screen); inhibition, % at 12.5 µM; shares compounds with SENP7 block; Pre-incubated SENP8/Z-RLRGG-aminoluciferin, luciferase luminescence interference; 6,200 compounds, 39% hits; AID 488919;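 active means mean inhibition above about 50% when retested at one dose, limit read from the data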;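 further: plate controls were DMSO wells with completed reaction for no effect and substrate without enzyme for full effect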
An asterisk follows results filed as active; / = no result shown.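 How the source made its calls, unless noted: active means mean inhibition above about 50% in the one-dose retest (limit read from the data); inactive means the rest.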

SMILES	SENP8 block-1	SENP8 block-2	TRAIL sens C8	PPC-1+TRAIL kill	SENP7 block	SENP6 inh	SENP8 confirm	SENP6 confirm	SENP7 conf	Casp3 SENP sel	SENP luc ctr
COc1ccc(NC(=O)CN2CCOCC2)cc1S(=O)(=O)N1CCCCC1	25.6	3.1	-8.7	/	3.5	-12.5	/	/	/	/	/
CCCC(C(=O)NC(C)(C)C)N(CCN1CCOCC1)C(=O)CNS(=O)(=O)c1ccccc1 (centres undefined)	4.2	-2.4	-4.3	/	-3.0	-13.0	/	/	/	/	/
[O-][n+]1ccc(C(O)c2ccccc2)cc1 (centres undefined)	8.7	-14.3	-3.5	/	10.7	10.3	/	/	/	/	/
CCOc1ccc(S(=O)(=O)N2CCN(CN3C(=O)CC4(CCCC4)C3=O)CC2)cc1	15.0	-15.2	5.9	/	-8.4	-22.8	/	/	/	/	/
C=CCNC(=O)C1CC(=O)N(c2ccc(OCC(=O)N3CCCC3)cc2)C1 (centres undefined)	13.5	-8.0	-0.9	/	9.1	-5.8	/	/	/	/	/
O=C(N/N=C/c1ccc(-c2ccccc2C(=O)O)o1)c1cccs1	-307.1	21.4	-0.5	21.8	18.9	50.7*	40.6	32.1	63.8*	73.0*	20.3
COc1ccc2oc(=O)c(-c3nnc(N)s3)cc2c1	-414.7	-0.6	-2.1	6.2	16.1	4.6	/	/	/	/	/
CC1Cc2ccccc2N1C1=CC(=O)CCC1 (centres undefined)	4.7	7.3	12.8	15.6	3.5	1.7	/	/	/	/	/
O=c1cc(-c2ccc3c(c2)OCO3)oc2ccccc12	-334.1	-4.1	37.5	34.7	76.7*	-9.0	-3.4	-1.7	32.0	8.3	-3.8
Cc1cc(C)cc(NC2=C(N)C(=O)c3ccccc3C2=O)c1	47.6*	28.7	14.6	/	11.4	69.6*	-3.4	5.8	2.3	4.8	-5.9
Clc1ccccc1CONc1ncnc2nonc12	20.8	33.8	2.2	23.1	35.7	61.7*	38.7	32.6	71.3*	53.4*	60.9*
O=[N+]([O-])c1cccc(/C=N/Nc2ccccn2)c1	24.4	26.2	5.8	15.1	54.5*	55.8*	-1.9	-5.3	73.7*	17.0	-1.8
Cc1cccc(C)c1NC(=O)C1(C)CN(S(C)(=O)=O)CC(=O)N1CCCn1ccnc1 (centres undefined)	12.6	/	2.9	/	/	/	/	/	/	/	/
COc1cc(OC)c(NC2=CC(=O)C(=O)c3ccccc32)cc1Cl	-292.5	70.0*	95.5*	/	53.2*	79.5*	-23.0	87.1*	72.9*	9.7	-7.6
COc1ccc2[nH]cc(/C=C/C(=O)c3ccccc3)c2c1	-291.4	38.5	27.4	-0.5	49.3	57.6*	75.3*	71.1*	84.9*	24.8	84.6*
CSc1nsc(/C=C/Nc2ccc(F)cc2)c1C#N	-140.0	7.5	-1.2	16.1	7.1	22.5	/	/	/	/	/
O=C(NC1CCN(Cc2ccccc2)CC1)c1ccc(CS(=O)c2ccccc2Cl)o1 (centres undefined)	10.6	/	0.8	/	/	/	/	/	/	/	/
CC(=O)Oc1ccc(C(=O)Cc2ccc3ccccc3n2)c(O)c1C	33.1	0.9	42.7	14.2	73.8*	-6.9	-23.6	-13.6	-4.5	-1.2	-3.9
O=C1CNC(=S)N1c1nc(-c2ccccc2)cs1	18.3	88.2*	-1.1	16.6	87.8*	96.1*	-4.3	5.5	2.5	14.0	7.1
Cc1ccc(N2Cc3ccccc3C2=O)cc1	-18.7	88.5*	58.0*	/	94.0*	92.7*	90.9*	93.1*	101.0*	95.4*	54.0*
COc1ccc(CCCC(=O)NCC(=O)N/N=C/c2cc(Cl)ccc2OC)cc1	-7.4	0.8	-10.4	/	5.2	-16.8	/	/	/	/	/
